Screens from PubChem BioAssay.
aSyn UTR act: Activators working through SNCA 5'UTR binding (MLPCN); alpha-synuclein 5'UTR reporter, activators screen; activity score, % (tested at 7.5 µM), hits read low; 300,000 compounds, 7.1% hits; AID 1814; in the data active means activity score below about -60%
The depositor's hits bear a star. A selection follows.

SMILES	aSyn UTR act
COc1cc(Cl)ccc1OCc1cc(C(=O)NC(C)Cc2cnccn2)no1 (stereo not drawn)	-145*
CCCCCCc1ccc(-c2ncc(N)cn2)cc1	-68*
CCOc1ccc(/C=C2/SC(=O)NC2=S)cc1	-95*
CC(C)c1ccc(/C=C/C2=NNC(=O)CC2)cc1	87
CN(C)CCCN(C(=O)c1ccc2c(c1)OCCO2)c1nc2ccc(Cl)cc2s1	-133*
Cc1ccc(C)c(OCc2cc(C(=O)N3CCN(C(=O)c4ccco4)CC3)no2)c1	-113*
COc1ccc(NC(=O)CN2CCCCC2)c([N+](=O)[O-])c1	-98*
COc1ccc(C2C(C(=O)Nc3cc(OC)c(OC)c(OC)c3)c3ccccc3C(=O)N2C)cc1 (stereo not drawn)	98
Cc1cccc2nc(CSc3ccc(Cl)cc3)cn12	-118*
Fc1cccc(NC(=S)NCc2ccccn2)c1	-94*
C=CCc1c(C)[nH]c2ccc(C)cc2c1=O	-86*
Cn1cccc1CNC(=O)Nc1ccc(Cl)cc1	-115*
Cc1cccn2cc(-c3ccc4c(c3)NC(=O)CO4)nc12	-97*
Cc1cccc(-n2ncc3c(N)ncnc32)c1	-74*
CC1=CN2C(=N)/C(=C/c3ccco3)C(=O)N=C2S1	-219*
Clc1ccc(SCc2cn3ccccc3n2)cc1	-148*
c1ccc2[nH]c(CSc3nc4ccccc4s3)nc2c1	-112*
COc1ccc(-c2csc(NCc3ccco3)n2)cc1	-160*
Cc1cc2n(n1)SC(Nc1ccc(F)c(Cl)c1)N2 (stereo not drawn)	-77*
Cc1ccc(-n2nnc(-c3ccnc4ccccc34)n2)cc1	-191*
CCOc1ccc(C(=O)c2cccs2)cc1	-182*
CNC(=O)c1ccc(-c2ccc(Cl)c(Cl)c2)s1	-94*
COc1ccccc1/C=N/NC(=O)c1nnn(-c2nonc2N)c1-c1cccs1	-80*
Cc1ccc(OCC(=O)Nc2cccc(C)n2)c(C)c1	-137*
Cc1cccc(OCC(=O)O/N=C(\N)c2ccccn2)c1	-116*
SMILES	aSyn UTR act
CCOC(=O)N/N=C/c1cn(Cc2ccc(Cl)cc2)c2ccccc12	70
CC1CCN(S(=O)(=O)N2CCC(C(=O)NC3CCCC3)CC2)CC1	-97*
CCN1CCN(Cc2ccc(NC(=O)c3cc(NC(=O)C(=O)c4c[nH]c5ccccc45)cc(OC)c3)cc2C(F)(F)F)CC1	117
CC(=O)N/N=C\c1ccccc1OC/C=C/c1ccccc1	-128*
CCOC(=O)N/N=C/c1cccc(Cl)c1Cl	-97*
CCCc1nnc(NC(=O)Nc2ccccc2OC)s1	-92*
CN1CCCC1CCNc1ccc2c(=O)c3ccccc3oc2c1 (stereo not drawn)	-130*
Cc1ccc(C)c(-c2nc3ccc(N)cc3[nH]2)c1	-64*
c1ccc(-c2nc3ccccc3[nH]2)nc1	-81*
CC(C)(C)c1ccc(C(=O)NCC(=O)N2CCCC2)cc1	-74*
CCCCC(=O)NC(c1ccc(Cl)cc1Cl)c1ccc2cccnc2c1O (stereo not drawn)	92
COc1cc(/C=N/NC(=O)c2nnn(-c3nonc3N)c2C(C)C)ccc1OCc1ccccc1	-82*
c1ccc2nc3c(nc2c1)c1ccccc1n3CCN1CCOCC1	-80*
O=C(c1ccccc1)c1cnc(Nc2ccccc2Cl)s1	-96*
CC(C)(C)C1CCc2nc(NC(=O)Cc3cn4ccsc4n3)sc2C1 (stereo not drawn)	-66*
O=C(NC(=S)NCc1nc2ccccc2[nH]1)c1ccccc1F	-143*
COc1cccc(C2=CC(c3ccc(OC)c(OC)c3OC)n3nnnc3N2)c1 (stereo not drawn)	-67*
Cc1ccc(/C=C2\SC(=S)N(CC3CCCO3)C2=O)o1 (stereo not drawn)	-68*
CCCCOC(=O)c1ccc(NC(=O)c2c(Cl)ccc(Cl)c2OC)cc1	-66*
O=C1C(Cl)=C(Nc2ccccc2O)C(=O)N1CCc1ccccc1	-87*
Cc1cc(Nc2nc3ccccc3nc2Cl)n(-c2ccccc2)n1	-88*
COc1ccccc1NCC(=O)N/N=C(\C)c1cccs1	-92*
O=[N+]([O-])c1ccc(/C=N/N2CCCCC2)cc1	-128*
CC(C)(C)C(=O)Cn1ncc(Br)c(Br)c1=O	-92*
Cc1nc2c(C(=O)N3CCCCC3)cnn2c(C)c1Cc1ccccc1F	-117*
SMILES	aSyn UTR act
O=C(CCCc1cccs1)Nc1nc2c(s1)CCCC2	-171*
Cc1ccc(-c2nc(NCc3cccnc3)c3ccccc3n2)cc1	-78*
Cc1cccn2cc(-c3cccc(NC(=O)c4cccs4)c3)nc12	-73*
O=c1oc2ccccc2cc1-c1csc(NN=C2CCCCC2)n1	-122*
Cc1cc(N2CCOCC2)nc(SCC(=O)c2ccccc2)n1	-94*
CCn1c(=O)c2cc(C(=O)NC(C)C)sc2c2ccccc21	-79*
Nc1c(C(=O)Nc2ccc3c(c2)OCCO3)nnn1CCc1ccccc1	-126*
Cc1cccc(NC(=O)C2C3CCCCC32)c1 (stereo not drawn)	-117*
CCc1ccc(NC(=O)COc2ccc(F)cc2C(=O)c2cnn(-c3ccccc3)c2)cc1	-130*
Cc1ccc(C(=O)/C=C2\NCCNC2=O)cc1	-72*
CCN(CC)S(=O)(=O)c1cc(C(=O)Nc2ccc(Cl)cn2)ccc1C	-118*
CCOC(=O)C1CCCN(Cc2cc(=O)oc3cc(C)ccc23)C1 (stereo not drawn)	-75*
COc1cccc(NC(=O)c2ocnc2C)c1	-81*
CC(C)NC(=S)N/N=C/c1ccc(N2CCOCC2)cc1	-87*
COc1cc(/C=N/Nc2nc(-c3ccc(S(=O)(=O)N(C)C)cc3)cs2)ccc1O	-78*
CC(=NC1CCCCC1)C1=C(O)c2ccccc2C1=O	-121*
CSc1nc(-c2ccccc2)nc(NC(C)=O)c1C(C)=O	-62*
CCCNC(=O)C1CC(=O)N(c2ccc(OCc3ccc(Cl)cc3)cc2)C1 (stereo not drawn)	-108*
N/C(=N\OC(=O)c1ccc2c(c1)OCO2)c1cccc([N+](=O)[O-])c1	-133*
Cn1ccnc1SCC(=O)c1c[nH]c2ccccc12	-160*
O=c1c(-c2ccc3c(c2)OCCO3)coc2c(CN3CCOCC3)c(O)ccc12	-94*
CCCc1nnc(NC(=O)C23CC4CC(CC(C4)C2)C3)s1	-118*
Cc1nc(NC(=O)/C=C/c2ccccc2)sc1C(=O)N(C)C	-166*
CCS(=O)(=O)Nc1cccc(C2=NN(C(=O)c3ccco3)C(c3ccco3)C2)c1 (stereo not drawn)	-73*
COc1ccc(NC(=O)Nc2ccc(Br)cn2)cc1OC	-69*
SMILES	aSyn UTR act
NC(=O)c1ccccc1NC(=O)c1ccc2ccccc2c1	-139*
COc1cc2c(cc1NC(=O)CN1CCN(S(=O)(=O)c3ccccc3F)CC1)oc1ccccc12	-91*
Cc1cc(C(=O)CSc2cccc[n+]2[O-])c(C)n1-c1ccccc1	57
CCn1cnc2cc(NCc3ccc(Cl)cc3)ccc21	-111*
COc1ccc(CNC(=O)c2ccc(C(C)C)cc2)cc1	-181*
Cc1cc2nc(-c3ccc(SCC(=O)NC(C)C)nc3)[nH]c2cc1C	-134*
N/C(=N\OC(=O)COc1ccc(Br)cc1Cl)c1cccnc1	-155*
COc1ccc(C(=O)/C=C/Nc2ccccn2)c(OC)c1	-160*
Cc1cc(-c2nnc(-c3cccc(Cl)c3)o2)no1	-171*
Fc1cccc2sc(Nc3nc4cc5c(cc4s3)OCO5)nc12	-222*
Oc1ccccc1-c1nnc(COc2ccccc2)o1	-88*
